Screening results from PubChem.
Shown are actives, neighbours in structure and some others; about 3.8% of the full set was active somewhere.
697 NFkB inh = inhibitors of PMA/ionomycin-induced NF-kB reporter, 697 cells, primary screen, B-cell NF-kB inhibitor project, cell-based, luminescence, uHTS | 697 B-cell NF-kB luciferase reporter, 16 h | inhibition, % at 4 µM | 330,000 compounds, 0.33% hits | AID 435022, 2010; in the data active means inhibition above about 35%
Shn3 3UTR inh = reduction of Shn3 3'UTR firefly luciferase signal, primary screen, Schnurri-3 inhibitor project, cell-based, Clone20 osteoblasts, set 2; Clone20 osteoblast Shn3 3'UTR firefly luciferase, 24 h; inhibition, % at 12.5 µM; 360,000 compounds, 0.52% hits; AID 588674, 2011;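 active means mean inhibition of at least 75% with every replicate also reaching 75%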
Mdm2 MdmX PPI = inhibitors of human Mdm2-MdmX association, primary screen, cell-based, luminescence, split luciferase, SaOS-2, uHTS. Protein Mdm4 (Homo sapiens) + E3 ubiquitin-protein ligase Mdm2 (Homo sapiens), …. SaOS-2 split-luciferase Mdm2/MdmX complementation. inhibition, % at 8 µM. 330,000 compounds, 3% hits. AID 485346, 2010;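 active means inhibition of at least 50% at 8 µM in the primary screen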
Target sequence (O15151 whole entry, looked up): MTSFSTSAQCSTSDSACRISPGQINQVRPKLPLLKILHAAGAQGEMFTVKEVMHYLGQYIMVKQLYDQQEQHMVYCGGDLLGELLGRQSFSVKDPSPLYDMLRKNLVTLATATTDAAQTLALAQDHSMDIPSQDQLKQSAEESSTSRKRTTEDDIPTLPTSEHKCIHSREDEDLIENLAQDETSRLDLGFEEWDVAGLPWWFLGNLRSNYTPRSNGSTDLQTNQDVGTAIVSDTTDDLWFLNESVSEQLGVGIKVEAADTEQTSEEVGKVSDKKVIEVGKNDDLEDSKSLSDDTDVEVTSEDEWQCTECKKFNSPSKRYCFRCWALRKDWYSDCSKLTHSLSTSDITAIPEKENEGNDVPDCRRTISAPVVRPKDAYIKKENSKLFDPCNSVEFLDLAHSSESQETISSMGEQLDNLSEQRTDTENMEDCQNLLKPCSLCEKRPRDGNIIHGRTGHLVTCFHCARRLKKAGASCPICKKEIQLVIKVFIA
Target sequence (Q00987 whole entry, looked up): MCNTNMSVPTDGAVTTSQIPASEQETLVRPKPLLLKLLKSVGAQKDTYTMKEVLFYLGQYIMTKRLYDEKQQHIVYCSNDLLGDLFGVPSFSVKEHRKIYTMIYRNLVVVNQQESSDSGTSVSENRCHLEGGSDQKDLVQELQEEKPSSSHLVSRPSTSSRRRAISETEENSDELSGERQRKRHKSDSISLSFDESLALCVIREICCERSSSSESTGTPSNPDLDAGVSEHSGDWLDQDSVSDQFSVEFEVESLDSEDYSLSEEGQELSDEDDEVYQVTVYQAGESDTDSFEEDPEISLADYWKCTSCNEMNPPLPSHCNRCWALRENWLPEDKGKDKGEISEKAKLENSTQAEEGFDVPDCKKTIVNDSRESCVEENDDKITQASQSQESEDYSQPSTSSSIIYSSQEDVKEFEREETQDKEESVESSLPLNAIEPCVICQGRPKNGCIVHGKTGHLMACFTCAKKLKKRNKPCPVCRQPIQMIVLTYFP
Jurkat NFkB inh = inhibitors of induced NF-kB luciferase reporter, primary screen, TCR NF-kB activation inhibitor project, cell-based, luminescence, uHTS; Jurkat, PMA/ionomycin-induced NF-kB luciferase reporter; inhibition, % at 4 µM; 330,000 compounds, 0.53% hits; AID 435003, 2010; in the data active means inhibition above about 50%
Gli-Sufu antag = Gli-Sufu pathway antagonists, primary screen, luciferase luminescence, Sufu-KO-LIGHT cells, uHTS; AID 588413, 2011; Sufu-KO-LIGHT fibroblasts, Gli luciferase reporter luminescence; 340,000 compounds, 0.74% hits; inhibition, % at 5 µM;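 active means inhibition above about 55%, limit read from the data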
Mdm2-MdmX conf = Mdm2-MdmX complex disruptors, retested hits, confirmation, luminescence, single concentration; shares compounds with Mdm2 MdmX PPI; Mdm2-MdmX binding, luminescent assay; inhibition, % at 8 µM; 10,000 compounds, 55% hits; in the data active means inhibition above about 40%
Full FLuc ctr = full-length luciferase signal inhibition, confirmation, counter-screen for Mdm2/MdmX interaction inhibitor project, cell-based, single concentration, SaOS-2 | shares compounds with Mdm2 MdmX PPI | SaOS-2 full-length luciferase counterscreen, luminescence | inhibition, % at 8 µM | 6,200 compounds, 77% hits | AID 504607, 2011;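 active means mean inhibition at 8 µM reaching about 37%, which flags the compound as non-specific, limit read from the data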;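 further: p53-null SaOS-2 cells with luciferase driven by a doxycycline-inducible promoter; compound on cells about two nights before reading with doxycycline added after day one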
Large screens that a line does not name were inactive (follow-up assays come after a bar, where shown).

COc1ccc(CCNC(=O)c2cc3c(=O)n4ccccc4nc3n(CCCN3CCOCC3)c2=N)cc1	Mdm2 MdmX PPI 54 | Mdm2-MdmX conf inactive
O=C(O)CCNC(=O)/C(=C/C=C/c1ccccc1)NC(=O)c1ccccc1	none
COc1cc(/C=C2/OC(=O)c3cc([N+](=O)[O-])ccc32)cc(OC)c1OC	Mdm2 MdmX PPI 67.2 | Mdm2-MdmX conf inactive
O=C(O)c1c(C(=O)O)c(-c2ccc(Cl)c(Cl)c2)n2c1CSC2	none
Cc1cc(C)c(C)c(S(=O)(=O)N2CCC(C(=O)NNC(=O)c3ccccc3O)CC2)c1C	Mdm2 MdmX PPI 67 | Mdm2-MdmX conf 66 | Full FLuc ctr 45
CCCCCc1cc(=O)oc2c(C(CCN(CC)CC)c3ccc(N(C)C)cc3)c(OC)cc(OC)c12 (centres undefined)	Mdm2 MdmX PPI 90 | Mdm2-MdmX conf inactive
Cc1cc(/C=C2\SC(=S)N(C)C2=O)c(C)n1-c1ccccc1O	Mdm2 MdmX PPI 86 | Mdm2-MdmX conf 90 | Full FLuc ctr 108
Cc1noc(C)c1CSc1nc2ccccc2nc1NS(=O)(=O)c1ccc(Cl)cc1	Mdm2 MdmX PPI 63 | Mdm2-MdmX conf inactive
Cc1cc(C)cc(NC(=O)CSc2nc3[nH]ncc3c(=O)[nH]2)c1	Mdm2 MdmX PPI 60 | Mdm2-MdmX conf 62 | Full FLuc ctr 50
CCN(Cc1ccccc1)S(=O)(=O)c1ccc(C(=O)N(CCCN(C)C)c2nc3c(C)c(C)ccc3s2)cc1	Mdm2 MdmX PPI 97 | Mdm2-MdmX conf 46 | Full FLuc ctr 49
COc1ccc(OC)c(S(=O)(=O)NC2CC(=O)N(c3ccc(C)c(C)c3)C2)c1 (centres undefined)	none
CCOc1ccc(NC(=O)CN(C)C(=O)c2cn(-c3ccc(F)cc3)nc2-c2cccc(OC)c2)cc1OCC	none
N=c1c2c(ncn1Cc1ccco1)Oc1cc(O)ccc1C2c1ccccc1 (centres undefined)	none
CCCCCCC(=O)N1C/C=C\C(c2ccc(OC)cc2)N(Cc2ccc(F)cc2)C(=O)[C@H]1Cc1ccccc1 (some centres undefined)	Mdm2 MdmX PPI 71.5 (no result: Shn3 3UTR inh) | Mdm2-MdmX conf inactive | Full FLuc ctr 62.1
O=C(C[C@@H]1C/C=C\C[C@H](NC(=O)OCC2c3ccccc3-c3ccccc32)C(=O)OC[C@H]2CCCN2C1=O)NCCO	none
Cc1cc(Sc2nnc(/N=C/N(C)C)s2)c2ccccc2n1	none
CCOC(=O)C1=C(N)n2c(s/c(=C/c3ccccc3)c2=O)=C(C(=O)OCC)C1c1ccccc1 (centres undefined)	Mdm2 MdmX PPI 51 (no result: Shn3 3UTR inh, Gli-Sufu antag) | Mdm2-MdmX conf inactive
CCCn1nc([N+](=O)[O-])c(C(C#N)c2nc3ccccc3s2)c(Cl)c1=O (centres undefined)	Mdm2 MdmX PPI 80 | Mdm2-MdmX conf 74 | Full FLuc ctr 57
Cc1noc(C)c1NC(=O)Nc1cccc2c1O[C@H](CN(C)C(=O)NC(C)C)[C@@H](C)CN([C@H](C)CO)C2=O	none
COc1cc(/C=C/C(=O)c2cccc([N+](=O)[O-])c2)cc(OC)c1OC	Mdm2 MdmX PPI 52.2 | Mdm2-MdmX conf inactive
COc1cccc(-c2cc(C(F)(F)F)nc(-n3ccc([N+](=O)[O-])n3)n2)c1	none (no result: Shn3 3UTR inh)
Cc1cc(C)c2c(c1)/C(=c1/sc3n(c1=O)CN(c1ccccc1)CN=3)C(=O)N2	Mdm2 MdmX PPI 57 | Mdm2-MdmX conf inactive
CC1CCN(Cc2c(C(=O)N/N=C/c3cc(Br)ccc3O)nnn2-c2nonc2N)CC1	Shn3 3UTR inh inconclusive, Mdm2 MdmX PPI 85, Gli-Sufu antag 86 | Mdm2-MdmX conf 83 | Full FLuc ctr 56
O=C(N=Nc1c(O)n(Cc2ccccc2)c2ccccc12)c1ccc(O)cc1	none
CCN(Cc1ccccc1)S(=O)(=O)c1ccc(C(=O)N(CCCN(C)C)c2nc3cc4c(cc3s2)OCO4)cc1	Mdm2 MdmX PPI 73 | Mdm2-MdmX conf inactive
CS(=O)(=O)c1nc(S(=O)(=O)c2ccc(Cl)cc2)c(N2CCOCC2)s1	Mdm2 MdmX PPI 57.3 | Mdm2-MdmX conf inactive
Cc1cc(-c2n[nH]c(=S)n2Cc2ccco2)n(C)n1	Mdm2 MdmX PPI 62 | Mdm2-MdmX conf inactive
COc1ccc(Br)cc1CN1CCN(Cc2c[nH]c3ccccc23)CC1	Mdm2 MdmX PPI 69 | Mdm2-MdmX conf inactive | Full FLuc ctr 83
CCOc1cc(S(=O)(=O)NCc2cccs2)ccc1Cl	none
CC(=O)c1cccc(NC(=O)Nc2ccc(C(=O)N3CCCC3)cc2)c1	Mdm2 MdmX PPI 52 | Mdm2-MdmX conf inactive
O=C1C(=O)N(CC2CCCO2)C(c2ccccc2[N+](=O)[O-])/C1=C(/O)c1ccccc1 (centres undefined)	none
CCOC(=O)c1ccc(Nc2sc(C(=O)c3cccc([N+](=O)[O-])c3)c(N)c2C#N)cc1	Mdm2 MdmX PPI 75 | Mdm2-MdmX conf 74 | Full FLuc ctr 44
C/C(=N/Nc1ncc(Br)cn1)c1ccc(Br)cc1	none
Cc1cccc(NC(=S)N=Nc2c(O)n(CN3CCOCC3)c3ccccc23)c1C	none
COc1ccc(C=O)cc1COc1ccc([N+](=O)[O-])c(C)c1	none
Cc1csc(SCC(=O)NC(=O)NC2CCCC2)n1	none
Cc1ccc(-n2c(SCC(=O)N/N=C/c3c(C)nn(-c4ccccc4)c3C)nc3ccccc3c2=O)cc1	Mdm2 MdmX PPI 66 | Mdm2-MdmX conf 47 | Full FLuc ctr 68
Cc1cccc2cc(C#N)c(SCc3nnc(-c4ccccc4[N+](=O)[O-])o3)nc12	Mdm2 MdmX PPI 59 | Mdm2-MdmX conf inactive
CCc1cc2c(SCC(=O)Nc3ccc(NC(C)=O)cc3)ncnc2s1	none
COCCNC(=S)N1CCc2cc(OC)c(OC)cc2C1COc1ccc(C(C)C)cc1 (centres undefined)	none
CCN(CC)C(=O)C1=C(C)N(CCCN2CCCC2=O)C(=O)C(CC(=O)NCc2ccco2)C1 (centres undefined)	none (no result: 697 NFkB inh, Mdm2 MdmX PPI, Jurkat NFkB inh, Gli-Sufu antag)
COc1cc(SC)ccc1C(=O)Nc1ccon1	none
CN(C)CC/C=C1\c2ccc(F)cc2Sc2cc(F)c(Cl)cc21	Mdm2 MdmX PPI 54.8 | Mdm2-MdmX conf inactive
O=C1NCN(c2ccccc2)C12CCN(CCCC(c1ccc(F)cc1)c1ccc(F)cc1)CC2	Mdm2 MdmX PPI 99 (no result: Gli-Sufu antag) | Mdm2-MdmX conf 52 | Full FLuc ctr 73
COc1ccccc1C(=O)O/N=C(\N)c1ccccc1Cl	none
COc1ccc(/C=C/C(=O)OCC(=O)c2ccc3c(c2)NC(=O)CO3)cc1	Mdm2 MdmX PPI 92 | Mdm2-MdmX conf inactive
Cc1ccc(NC(=O)CC2OC(=O)c3ccccc32)cc1S(=O)(=O)N1CCCCCC1 (centres undefined)	none
